# DT40 TDP1 CPT: DT40-hTDP1 cell growth loss with CPT. chicken DT40 Tdp1-/-;hTDP1 cells + 20 nM CPT, ATP luminescence, 48 h. Potency, µM (titrated, usually from 46.2 µM), hits mostly inhibitors. 420,000 tested, 12% active. AID 686979; note: nearly all actives have a fitted effect of over 55% in size
#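 Chicken DT40 Tdp1-/- cells stably complemented with human TDP1 were seeded at 400 cells/well in medium containing 20 nM camptothecin, exposed to pin-transferred compounds, and grown at 37 °C for at least 48 hr. Viability was read as ATP luminescence.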
# Chronic BCR inh: blocks chronic active B-cell receptor signaling | ABC-DLBCL IkBa-CBG/CBR reporter, luminescence ratio, 4 h | Potency, µM (highest dose often 46.1 µM), actives largely listed as inhibitors | 340,000 tested, 0.05% active | AID 493014; active = well fitted inhibition curve with a large enough effect in the signal ratio, with a control signal flat, not every such curve was filed as active; inconclusive = small, poorly fitted or top-dose-only effect, or effect the other way, or a change in a side signal; the % refers to the signal ratio
#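 Cell line TMD8 (human ABC DLBCL), stably expressing tet-inducible CBG68-IkBa fusion and CBR; IMDM/0.5% FBS; cpd up to 46 uM; dox induction, 4 h, 37C/5% CO2; dual luminescence; green/red ratio; MG132 control.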
# IL-1B inflam inh: inflammasome signaling inhibition, IL-1 beta readout. THP-1 LPS/ATP IL-1B secretion, AlphaLISA, 16 h; active compounds read low. activity change, % at 57.5 µM. 360,000 tested, 4.7% active; in the data active = activity change below about -50%; inconclusive = mostly about -30% to -49%
#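 THP-1 cells pretreated 1 hr with compounds (up to 57.5 uM final), then stimulated with LPS (250 ng/mL final) plus ATP (1.25 mM final); secreted IL-1B measured by AlphaLISA after 16 hr, decreased signal indicating inhibition.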
# DT40 TDP1 no CPT: qHTS for Inhibitors of human tyrosyl-DNA phosphodiesterase 1 (TDP1): qHTS in cells in absence of CPT | Potency, µM (titrated, usually from 46.2 µM), most hits filed as inhibitors | 420,000 tested, 15% active | DT40 Tdp1-/- hTDP1 cells, no CPT, ATP luminescence, 48 h; note: nearly all actives have a fitted effect of over 55% in size
#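 Chicken DT40 Tdp1-/- cells stably complemented with human TDP1 were seeded at 400 cells/well with DMSO in place of 20 nM camptothecin. After compound pinning, cells grew at least 48 hr at 37 °C; viability read by CellTiter-Glo luminescence.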
# MCF10A rerep: induces DNA re-replication in MCF 10a normal breast cells | MCF 10A DNA re-replication, Hoechst nuclear intensity, 48 h | AID 624296 | Potency, µM (series often up to 46.1 µM), usual class: activators | 350,000 tested, 2.9% active; note: nearly all actives have a fitted effect of over 50% in size
# SW480 rerep: DNA re-replication induction in SW480 cells; Potency, µM (series often up to 46.1 µM), most hits filed as activators; SW480 DNA re-replication, Hoechst DNA content imaging, 48 h; AID 624297; 340,000 tested, 1.8% active; note: nearly all actives have a fitted effect of over 55% in size
#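 SW480 cells exposed to compounds for 48 hr at 37 C, 5% CO2, then Hoechst-stained 40 min. Nuclear DNA content imaged by fluorescence scanning (405 nm excitation, 500-530 nm emission); re-replication scored as increased high-intensity nuclei.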
# Numbers stand for hits; - = inactive; ? = inconclusive; . = no result given; [ ] = dose if it differs, or a comment. A selection: hits, their analogues and other compounds. The true share with any hit is near 19%. Unless noted, calls come from the whole dose curve; as a rule, active = well fitted curve in the direction sought with a large enough effect; inconclusive = small, poorly fitted or top-dose-only effect, or another doubt; inactive = no such curve, though single readings can be large; an effect the other way counts as inactive or inconclusive.
SMILES,DT40 TDP1 CPT,Chronic BCR inh,IL-1B inflam inh,DT40 TDP1 no CPT,MCF10A rerep,SW480 rerep
O=C1CCc2ccc(OCCCCN3CCN(c4cccc(Cl)c4Cl)CC3)cc2N1,16µM,?,-,15µM,-,?
O=C(NC1CCCC1)C(c1ccccc1)N(C(=O)c1csnn1)c1ccccc1F (centres undefined),-,-,-,-,-,-
COc1ccc(Cl)cc1NC(=O)c1nnn(CC(=O)Nc2ccc3c(c2)OCO3)c1N,-,-,-,-,-,-
O=C1C(O)=C(O)C(=O)C(O)=C1O,-,.,.,-,-,-
C=CCN1C(c2cccc(C(F)(F)F)c2)=CS/C1=C(/C#N)c1nnc(N2CCOCC2)n1-c1ccccc1,12µM,-,-,12µM,?,-
CCn1c2ccccc2c2cc(NC(=O)C3CCN(S(=O)(=O)c4cccs4)CC3)ccc21,16µM,-,-,21µM,-,-
Cc1ccc(NC(=O)CN(C)C(=O)COC(=O)C2=COCCO2)cc1,-,-,-,-,-,-
CC(=S)/C=C1\Sc2ccccc2N1C,15µM,-,-61,23µM,-,-
CC(=O)c1ccccc1OCC(O)CN1CCN(CCN2C(=O)c3cccc4cccc(c34)C2=O)CC1 (centres undefined),6.5µM,?,?,6.5µM,?,?
COCCCn1c(O)c(/C=C2\N=C(C#N)C(=Nc3ccc(C)cc3)O2)sc1=S,?,?,-81.8,3.26µM,-,?
C=CCn1c(C)cc(C(=O)COc2ncnc3sccc23)c1C,?,-,-,16.4µM,-,-
O=c1c(O)c(-c2ccccc2)oc2ccccc12,?,.,-,9.2µM,?,-
CCOC(=O)c1ccc(NNC(=O)CC)c([N+](=O)[O-])c1,-,?,-,-,-,-
Cn1c(Oc2ccc3c(c2)OCO3)nc2c1c(=O)n(Cc1ccccc1)c(=O)n2C,?,-,-,?,-,-
OC(c1ccc(F)c(F)c1)c1nc(-c2ccncc2)cs1 (centres undefined),8.2µM,.,-,8.2µM,.,.
Cc1cccc(C(=O)N/N=C/c2ccccn2)c1,?,?,-,15µM,-,-
Cc1cc2cc(C#N)c(SCC(=O)Nc3nonc3C)nc2cc1C,?,?,-,?,15µM,?
CN(C)C(CNC(=O)c1ccc2c(=O)n(-c3ccccc3F)c(=S)[nH]c2c1)Cc1ccccc1 (centres undefined),25.9µM,-,-,18.4µM,-,-
CC1CCc2nc(NC(=O)c3ccco3)sc2C1 (centres undefined),?,?,-,?,-,-
COc1cccc(/C=C2/Sc3ccc(C(=O)NCCN4CCCC4)cc3NC2=O)c1,16µM,-,?,?,-,-
COc1cccc(-c2nnc3sc(CN4CCCCC4)cn23)c1,1.2µM,.,.,1.3µM,.,.
COc1ccc(Cn2c(SCc3ccc(C(=O)NC(C)c4ccccc4)cc3)nc3cccnc32)cc1 (centres undefined),-,.,.,?,.,.
Cc1ccc(CNS(=O)(=O)c2cc(Br)cc3c2N(C(=O)C2CC2)CC3)cc1,-,.,.,-,.,.
Cc1onc(-c2ccccc2)c1-c1n[nH]c(=S)n1-c1ccccc1Cl,-,-,-,-,-,-
CCc1nnc(NC(=O)CSc2nc(-c3ccccc3)cc(-c3ccc(F)cc3)c2C#N)s1,9.2µM,-,-,?,4.1µM,10µM
SMILES,DT40 TDP1 CPT,Chronic BCR inh,IL-1B inflam inh,DT40 TDP1 no CPT,MCF10A rerep,SW480 rerep
CC(C)(C)OC(=O)N1CCC(NC(=O)c2ncn(Cc3ccccc3)c2C(=O)NC2CCN(C(=O)OC(C)(C)C)CC2)CC1,23µM,-,-,?,?,?
C=CCn1c(C(C)C)nc2ccccc21,-,-,-,-,-,-
COCCCN(CCC#N)C(=O)c1c(-c2c(Cl)cccc2Cl)noc1C,-,-,-,-,-,-
COc1ccc(C2NCCc3c2[nH]c2ccccc32)cc1COc1ccc(F)cc1 (centres undefined),?,?,-93.4,20.6µM,18.4µM,?
CCOc1ccc(NC(=O)Cn2c(=O)oc3cc(S(=O)(=O)N4CCC(C)CC4)ccc32)cc1,9.2µM,.,.,8.2µM,.,.
Cc1ccnc(NS(=O)(=O)c2ccc(NC(=O)CCc3ccccc3)cc2)n1,-,-,-,-,-,-
CC(=O)N1c2ccccc2CC1C(=O)N1CCN(c2ccccc2)CC1 (centres undefined),-,.,.,-,.,.
Cc1nc2cnc(N3CCN(C)CC3)nc2n(C)c1=O,-,.,.,-,.,.
COc1cc(C(=O)Nn2cnnc2)ccc1OC(F)F,-,-,-,-,-,-
COc1ccc(Cl)cc1N(CC(=O)Nc1ccc2c(c1)OCO2)S(C)(=O)=O,-,-,-,-,-,-
CCCCn1nnnc1C(c1cc2ccccc2o1)N1CCN(c2cc(C)nc3ccccc23)CC1 (centres undefined),?,.,-,?,.,.
